# Data taken from PubChem BioAssay.
# The source made the active and inactive calls.
# Tests used:
# [1] = test system: PRMT1 (protein arginine N-methyltransferase 1); assay: small molecules binding arginine methyltransferase PRMT1 – biochemical, small-molecule microarray, 635 nm fluorescence, primary screen (AID 1088); conditions: higher = more signal;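 note: binding of Prmt1 protein to compounds spotted on small-molecule microarray slides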
# [2] = growth effects on S. cerevisiae YJM789 – YJM789 clinical isolate, OD600, 24 h, basal, primary screen (AID 1089); conditions: higher = more signal, called active from +8 up or from −8 down;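 note: growth of clinical yeast isolate S. cerevisiae YJM 789 seeded 1000 cells per well; test concentration not given here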
# [3] = S. pombe growth modifiers, basal conditions – strain 972, OD600, 24 h, no modulator, primary screen (AID 1090);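 note: basal condition with compound alone and no growth modifier present; test concentration not given here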; conditions: S. pombe 972 growth, higher = more signal, called active from +8 up or from −8 down
# [4] = budding yeast growth modifiers under rapamycin – strain BY4716, OD600, 96 h, primary screen (AID 1091); note: test concentration not given here; conditions: S. cerevisiae BY4716 + rapamycin, higher = more signal, called active from +8 up or from −8 down
# [5] = molecular target: Torsin-1A-interacting protein 2 (Homo sapiens) (UniProt Q8NFQ8); assay: small molecules binding lysate-expressed LULL1 – cell lysate, human LULL1 lysate, 635/667 nm fluorescence, primary screen (AID 1092); conditions: small-molecule microarray, hLULL1 lysate binding, 635 nm fluorescence; higher = more signal;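 note: probe is lysate of COS7 cells overexpressing human LULL1; score merges per-feature 667 nm fluorescence with signal-to-noise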
# [6] = optical density change of DRC41 E. coli – strain DRC41, OD650, 24 h, E. coli filamentation project, primary screen (AID 1093);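 note: MC1000 strain lacking acrAB efflux and sulA so SOS filamentation is blocked; test concentration not given here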; conditions: E. coli DRC41 growth, higher = more signal, called active from +8 up or from −8 down
# [7] = probe aLefty2 binding to arrayed compounds – biochemical, biotinylated probe, 635/667 nm fluorescence, primary screen (AID 1094); conditions: small-molecule microarray, higher = more signal;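 note: score merges spot fluorescence near 667 nm with spot signal-to-noise ratio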
# [8] = test system: Noggin (protein binding on small-molecule microarray); assay: small molecules binding Noggin protein – biochemical, 635/667 nm fluorescence, primary screen (AID 1095); conditions: 635 nm fluorescence, higher = more signal;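 note: score merges 667 nm feature fluorescence with signal to noise over triplicate slides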
# [9] = molecular target: Neurogenic locus notch homolog protein 3 (Homo sapiens) (UniProt Q9UM47); assay: small molecules binding NOTCH3 protein – biochemical, 635/667 nm fluorescence, primary screen (AID 1096); conditions: small-molecule microarray, 635 nm fluorescence, higher = more signal
# [10] = probe aEGFR binding to arrayed compounds – biochemical, biotinylated probe, 635/667 nm fluorescence, primary screen (AID 1097); conditions: small-molecule microarray, higher = more signal;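 note: probe is a biotinylated anti-EGFR antibody binding compounds printed on slides; score combines fluorescence near 667 nm and signal to noise of each spot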
# [11] = test system: Plasmodium falciparum Sir2 (PF13_0152, Sir2A); assay: Plasmodium falciparum Sir2A binding compounds – biochemical, small-molecule microarray, 635 nm fluorescence, primary screen (AID 1098); conditions: fluorescence 635 nm, higher = more signal;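 note: score merges spot fluorescence intensity with its signal-to-noise ratio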
# [12] = probe aDKK1 binding to arrayed compounds – biochemical, biotinylated probe, 635/667 nm fluorescence, primary screen (AID 1099); conditions: small-molecule microarray, higher = more signal;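 note: score merges 667nm spot fluorescence with signal to noise across triplicate slides; reference of the scale not given here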
# [13] = probe aCHRDL2 binding to arrayed compounds – biochemical, biotinylated probe, 635/667 nm fluorescence, primary screen (AID 1100); conditions: small-molecule microarray, higher = more signal
# [14] = change in splice reporter luminescence, either direction, cell-based, HEK293, spliceosome inhibition project, primary screen (AID 1101); conditions: HEK293 splicing luciferase reporter, 24 h, higher = more signal, called active from +8 up or from −8 down;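 note: HEK293 cells carrying a splicing-competent luciferase reporter gene; test concentration not given here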
# [15] = molecular target: Fibroblast growth factor 10 (Homo sapiens) (UniProt O15520); assay: compounds binding fibroblast growth factor 10 – biochemical, small-molecule microarray, 635 nm fluorescence, primary screen (AID 1102); conditions: FGF10 binding, fluorescence 635 nm, higher = more signal
# [16] = test system: glycogen synthase kinase-3 (GSK3A per assay name; protocol says GSK3B); assay: compounds binding glycogen synthase kinase-3 – biochemical, small-molecule microarray, 635 nm fluorescence, GSK3A, primary screen (AID 1103); conditions: fluorescence 635 nm, higher = more signal; note: the record names both GSK3A and GSK3B
# [17] = molecular target: Epidermal growth factor receptor (Homo sapiens) (UniProt P00533); assay: compounds binding epidermal growth factor receptor – biochemical, small-molecule microarray, 635 nm fluorescence, primary screen (AID 1104); conditions: EGFR binding, higher = more signal;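 note: score merges 667 nm emission intensity with spot signal to noise over triplicate slides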
# [18] = molecular target: Follistatin-related protein 3 (Homo sapiens) (UniProt O95633); assay: compounds binding follistatin-related protein 3 – biochemical, small-molecule microarray, 635 nm fluorescence, primary screen (AID 1105); conditions: FSTL3 binding, higher = more signal;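 note: score merges emission near 667 nm and signal to noise per printed spot across three slides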
# [19] = molecular target: Dickkopf-related protein 1 (Homo sapiens) (UniProt O94907); assay: small molecules binding DKK1 protein – biochemical, small-molecule microarray, 635 nm fluorescence scan, primary screen (AID 1106); conditions: higher = more signal;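 note: score merges emission near 667 nm with signal to noise over three replicate slides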
# [20] = test system: Inhibin beta A chain (activin A); assay: small molecules binding activin A – biochemical, small-molecule microarray, 635 nm fluorescence scan, primary screen (AID 1107); conditions: INHBA, higher = more signal;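 note: mouse activin A protein probed at 4.33 µg/mL on printed slides; score merges bound-protein fluorescence near 667 nm with spot signal-to-noise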
# Chain of Follistatin-related protein 3 (Homo sapiens) (O95633 whole entry, looked up): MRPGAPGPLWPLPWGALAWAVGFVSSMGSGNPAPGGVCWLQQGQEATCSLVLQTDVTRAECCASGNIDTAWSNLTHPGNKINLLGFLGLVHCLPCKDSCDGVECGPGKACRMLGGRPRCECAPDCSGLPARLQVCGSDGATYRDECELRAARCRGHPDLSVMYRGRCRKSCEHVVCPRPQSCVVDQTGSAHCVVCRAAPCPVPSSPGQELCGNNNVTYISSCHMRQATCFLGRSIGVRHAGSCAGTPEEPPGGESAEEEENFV
# Chain of Torsin-1A-interacting protein 2 (Homo sapiens) (Q8NFQ8 whole entry, looked up): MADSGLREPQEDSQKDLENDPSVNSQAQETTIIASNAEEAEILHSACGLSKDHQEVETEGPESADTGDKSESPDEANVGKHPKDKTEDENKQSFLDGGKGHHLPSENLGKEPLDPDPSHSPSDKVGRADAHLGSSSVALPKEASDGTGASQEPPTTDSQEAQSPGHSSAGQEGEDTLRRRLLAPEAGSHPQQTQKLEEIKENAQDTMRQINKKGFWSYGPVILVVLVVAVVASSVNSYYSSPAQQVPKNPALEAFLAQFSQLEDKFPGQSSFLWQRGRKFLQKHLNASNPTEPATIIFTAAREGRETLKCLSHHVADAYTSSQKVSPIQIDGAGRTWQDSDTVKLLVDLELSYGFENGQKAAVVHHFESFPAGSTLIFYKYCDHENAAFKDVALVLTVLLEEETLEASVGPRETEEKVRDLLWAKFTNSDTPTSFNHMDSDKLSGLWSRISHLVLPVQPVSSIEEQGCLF
# Chain of Neurogenic locus notch homolog protein 3 (Homo sapiens) (Q9UM47 whole entry, looked up): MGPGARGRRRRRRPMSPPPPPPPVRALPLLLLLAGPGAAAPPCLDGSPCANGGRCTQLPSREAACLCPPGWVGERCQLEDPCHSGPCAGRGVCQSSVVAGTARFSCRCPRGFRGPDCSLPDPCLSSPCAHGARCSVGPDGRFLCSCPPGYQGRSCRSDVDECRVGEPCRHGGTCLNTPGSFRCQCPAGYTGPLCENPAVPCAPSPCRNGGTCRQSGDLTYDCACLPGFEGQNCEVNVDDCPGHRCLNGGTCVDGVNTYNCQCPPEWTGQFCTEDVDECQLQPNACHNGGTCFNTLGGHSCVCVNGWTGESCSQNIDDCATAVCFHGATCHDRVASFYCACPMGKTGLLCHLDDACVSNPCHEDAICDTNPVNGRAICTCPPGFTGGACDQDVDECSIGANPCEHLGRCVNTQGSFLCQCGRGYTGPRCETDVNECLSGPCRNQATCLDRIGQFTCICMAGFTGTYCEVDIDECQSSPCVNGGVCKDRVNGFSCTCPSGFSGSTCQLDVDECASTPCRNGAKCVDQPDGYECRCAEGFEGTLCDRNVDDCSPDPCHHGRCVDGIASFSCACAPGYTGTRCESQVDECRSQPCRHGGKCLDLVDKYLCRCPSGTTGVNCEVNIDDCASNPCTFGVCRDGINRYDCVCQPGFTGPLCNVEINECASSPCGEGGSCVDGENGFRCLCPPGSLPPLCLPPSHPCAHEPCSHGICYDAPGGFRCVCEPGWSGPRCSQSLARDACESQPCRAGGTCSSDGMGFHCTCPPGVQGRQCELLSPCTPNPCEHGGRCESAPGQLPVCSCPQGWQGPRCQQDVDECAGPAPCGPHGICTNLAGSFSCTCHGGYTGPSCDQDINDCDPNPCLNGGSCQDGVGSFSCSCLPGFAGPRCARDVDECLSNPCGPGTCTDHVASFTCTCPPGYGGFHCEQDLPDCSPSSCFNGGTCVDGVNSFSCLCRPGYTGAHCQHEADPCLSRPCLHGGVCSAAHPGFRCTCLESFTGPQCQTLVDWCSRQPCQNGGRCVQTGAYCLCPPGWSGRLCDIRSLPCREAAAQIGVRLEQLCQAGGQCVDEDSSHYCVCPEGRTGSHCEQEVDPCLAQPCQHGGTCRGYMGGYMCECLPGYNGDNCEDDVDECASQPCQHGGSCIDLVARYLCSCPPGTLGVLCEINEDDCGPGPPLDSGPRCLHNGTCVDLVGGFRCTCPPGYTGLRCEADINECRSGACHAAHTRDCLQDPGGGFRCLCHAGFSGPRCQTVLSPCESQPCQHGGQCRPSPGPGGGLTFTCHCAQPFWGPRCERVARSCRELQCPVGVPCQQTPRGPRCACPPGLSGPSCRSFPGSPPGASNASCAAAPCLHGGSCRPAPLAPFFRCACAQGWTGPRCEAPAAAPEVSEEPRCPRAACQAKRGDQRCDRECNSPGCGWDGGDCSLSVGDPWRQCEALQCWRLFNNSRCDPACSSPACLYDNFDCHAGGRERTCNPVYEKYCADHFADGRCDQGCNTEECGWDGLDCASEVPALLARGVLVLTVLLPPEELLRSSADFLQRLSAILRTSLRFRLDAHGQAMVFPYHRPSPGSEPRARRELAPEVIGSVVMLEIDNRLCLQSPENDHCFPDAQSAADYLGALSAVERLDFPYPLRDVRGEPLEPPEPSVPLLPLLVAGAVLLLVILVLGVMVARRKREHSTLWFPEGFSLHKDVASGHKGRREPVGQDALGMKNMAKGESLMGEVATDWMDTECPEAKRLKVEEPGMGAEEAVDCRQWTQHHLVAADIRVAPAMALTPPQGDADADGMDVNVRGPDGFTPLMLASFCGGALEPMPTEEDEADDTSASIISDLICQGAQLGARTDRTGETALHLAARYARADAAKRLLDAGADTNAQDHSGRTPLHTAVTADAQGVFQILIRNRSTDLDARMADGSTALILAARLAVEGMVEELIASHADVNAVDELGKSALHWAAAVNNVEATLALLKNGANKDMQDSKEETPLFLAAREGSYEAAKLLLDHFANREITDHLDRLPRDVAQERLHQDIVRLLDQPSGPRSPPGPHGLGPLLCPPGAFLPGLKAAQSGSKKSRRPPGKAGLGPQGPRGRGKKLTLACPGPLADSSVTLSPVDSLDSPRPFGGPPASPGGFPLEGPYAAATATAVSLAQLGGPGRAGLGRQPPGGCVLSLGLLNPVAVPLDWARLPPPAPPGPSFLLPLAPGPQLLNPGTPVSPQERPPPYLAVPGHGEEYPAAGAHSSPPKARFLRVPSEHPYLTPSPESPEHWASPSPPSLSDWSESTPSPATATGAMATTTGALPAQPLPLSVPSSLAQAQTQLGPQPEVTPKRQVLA
# Chain of Fibroblast growth factor 10 (Homo sapiens) (O15520 whole entry, looked up): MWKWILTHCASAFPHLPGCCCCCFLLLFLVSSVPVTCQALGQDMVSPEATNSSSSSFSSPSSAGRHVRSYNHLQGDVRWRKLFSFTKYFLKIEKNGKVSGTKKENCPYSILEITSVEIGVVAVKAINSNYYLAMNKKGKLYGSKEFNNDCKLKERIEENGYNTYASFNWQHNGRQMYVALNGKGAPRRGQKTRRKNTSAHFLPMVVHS
# Chain of Epidermal growth factor receptor (Homo sapiens) (P00533 whole entry, looked up): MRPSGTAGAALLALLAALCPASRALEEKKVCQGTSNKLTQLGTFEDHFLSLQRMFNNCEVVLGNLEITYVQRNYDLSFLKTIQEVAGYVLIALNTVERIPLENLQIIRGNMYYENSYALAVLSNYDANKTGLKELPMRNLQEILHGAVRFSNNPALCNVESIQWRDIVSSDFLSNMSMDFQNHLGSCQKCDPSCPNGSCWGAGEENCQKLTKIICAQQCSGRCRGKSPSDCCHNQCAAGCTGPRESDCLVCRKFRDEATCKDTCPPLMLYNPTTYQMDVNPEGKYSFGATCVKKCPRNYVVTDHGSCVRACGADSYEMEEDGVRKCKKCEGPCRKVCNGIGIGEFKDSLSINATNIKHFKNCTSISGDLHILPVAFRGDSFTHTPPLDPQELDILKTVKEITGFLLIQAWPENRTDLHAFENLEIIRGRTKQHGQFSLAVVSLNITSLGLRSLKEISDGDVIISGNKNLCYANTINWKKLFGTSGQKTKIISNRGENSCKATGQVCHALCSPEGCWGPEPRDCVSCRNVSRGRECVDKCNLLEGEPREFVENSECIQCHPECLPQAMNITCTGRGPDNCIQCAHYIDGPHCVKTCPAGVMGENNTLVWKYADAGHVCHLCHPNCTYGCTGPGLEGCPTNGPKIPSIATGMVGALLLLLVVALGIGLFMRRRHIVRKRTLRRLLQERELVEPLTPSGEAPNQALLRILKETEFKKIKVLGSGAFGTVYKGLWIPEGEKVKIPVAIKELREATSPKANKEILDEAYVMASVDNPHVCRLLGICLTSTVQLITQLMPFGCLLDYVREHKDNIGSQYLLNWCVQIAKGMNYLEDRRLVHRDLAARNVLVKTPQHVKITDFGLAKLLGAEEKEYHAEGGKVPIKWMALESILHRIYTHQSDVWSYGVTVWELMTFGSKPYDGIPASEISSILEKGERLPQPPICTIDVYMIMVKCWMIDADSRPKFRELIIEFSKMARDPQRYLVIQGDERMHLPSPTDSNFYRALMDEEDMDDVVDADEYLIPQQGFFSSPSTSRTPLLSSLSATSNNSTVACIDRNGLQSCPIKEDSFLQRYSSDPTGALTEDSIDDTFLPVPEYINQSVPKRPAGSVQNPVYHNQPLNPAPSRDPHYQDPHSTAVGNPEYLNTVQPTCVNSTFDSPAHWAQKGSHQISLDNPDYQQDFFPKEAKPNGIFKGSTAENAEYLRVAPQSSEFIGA
# Chain of Dickkopf-related protein 1 (Homo sapiens) (O94907 whole entry, looked up): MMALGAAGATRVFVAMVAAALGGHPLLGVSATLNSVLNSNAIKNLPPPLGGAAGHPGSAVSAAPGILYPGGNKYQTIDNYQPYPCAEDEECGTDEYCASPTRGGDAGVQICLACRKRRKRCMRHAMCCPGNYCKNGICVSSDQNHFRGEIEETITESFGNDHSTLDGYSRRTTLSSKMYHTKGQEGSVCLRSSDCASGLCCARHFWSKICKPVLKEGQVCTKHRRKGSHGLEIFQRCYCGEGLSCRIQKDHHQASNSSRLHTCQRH
Structure (SMILES),composite z-score [1],z-score [2],z-score [3],z-score [4],composite z-score [5],z-score [6],composite z-score [7],composite z-score [8],composite z-score [9],composite z-score [10],composite z-score [11],composite z-score [12],composite z-score [13],z-score [14],composite z-score [15],composite z-score [16],composite z-score [17],composite z-score [18],composite z-score [19],composite z-score [20]
CC(C)C[C@H]1NC(=O)[C@@H](C)NC(=O)[C@@]23C(=O)N[C@@H](Cc4ccccc4)C2[C@H](C)[C@@]2(C)O[C@H]2C3/C=C/C/C=C\CNC1=O (stereo not given in full),0.938,-0.904 (inactive),-0.721 (inactive),-0.651 (inactive),1.28,-0.64 (inactive),-0.221,0.407,0.596,-0.0615,1.13,-0.334,-0.585,-0.0326 (inactive),0.509,-0.164,0.634,0.638,0.389,1.29
CCCC[C@@H]1C[C@H]1[C@@H](NC(=O)c1ccc(C(F)(F)F)cc1)c1ccc(C(=O)OC)cc1,0.715,0.119 (inactive),-3.29 (inactive),-0.898 (inactive),0.888,0.255 (inactive),0.293,0.747,0.812,0.695,0.234,0.172,0.158,-1.22 (inactive),0.743,0.352,0.6,1.09,0.583,1.32
CCCCN1CC=CC23O[C@@H]4/C=C\CCC(C)OC(=O)C4[C@H]2C(=O)N(C(C)CO)[C@@H]3C1=O (stereo not given in full),-1.58,0.324 (inactive),-0.944 (inactive),0.316 (inactive),-1.13,-0.182 (inactive),-0.317,-0.422,-0.878,-0.401,0.356,-0.463,-0.471,1.07 (inactive),-0.816,-0.937,-0.659,-0.719,-0.127,1.19
COC(=O)Cn1c(C(=O)N(C)C)cc2c1C[C@H]1CN(C(=O)c3ccccc3)[C@@](Cc3ccc(OC)cc3)(C(=O)OC)[C@@H]21,0.995,0.211 (inactive),0.833 (inactive),0.493 (inactive),3.7,-0.692 (inactive),0.134,0.471,1.11,-0.0476,1.39,0.311,0.635,-4.19 (inactive),1.13,-0.196,0.0287,0.36,-0.165,0.421
CCOC(=O)C1=CCC(c2cc3ccccc3[nH]2)N(S(=O)(=O)c2ccccc2[N+](=O)[O-])C1 (stereo not given),0.659,-0.134 (inactive),1.18 (inactive),1.41 (inactive),3.07,-0.424 (inactive),-0.125,0.674,0.356,0.0357,0.984,0.225,-0.006,-0.365 (inactive),0.696,0.565,-0.106,0.319,-0.117,0.722
Cc1ccc(F)cc1S(=O)(=O)N[C@@H]1CCN(Cc2ccc3[nH]ccc3c2)C1,0.556,-0.765 (inactive),-2.97 (inactive),-0.873 (inactive),2.31,-1.76 (inactive),-0.177,0.418,0.933,-0.0512,0.114,-0.177,-0.124,0.309 (inactive),0.482,0.139,0.651,1.08,0.574,0.689
NC(=O)NCC#Cc1ccc2c(c1)[C@]1(C(=O)N2)[C@H](C(=O)Nc2nc3ccccc3s2)[C@H]2C(=O)O[C@H](c3ccccc3)[C@H](c3ccccc3)N2[C@@H]1c1ccc(OCCO)cc1,-0.006,1.83 (inactive),1.87 (inactive),2.18 (inactive),0.963,0.976 (inactive),-0.0616,0.479,0.353,-0.138,-0.478,0.738,1.13,1.37 (inactive),0.253,-0.95,0.0294,0.559,-0.52,0.765
COCCn1c(C(=O)N2CCCC2)cc2c1C[C@H]1CN(C(=O)c3ccccc3)[C@@](Cc3ccccc3)(C(=O)OC)[C@@H]21,1.28,0.448 (inactive),0.105 (inactive),0.573 (inactive),3.11,0.0508 (inactive),0.907,0.386,0.805,0.827,1.06,0.592,0.268,-1.09 (inactive),1.15,1.26,-0.273,0.166,0.257,0.693
COc1ccc(CCNC(=O)[C@@H]2c3ccccc3C(=O)N(CC34CC5CC(CC(C5)C3)C4)[C@H]2c2ccc(CO)cc2)cc1,1.12,-0.543 (inactive),-0.817 (inactive),-0.13 (inactive),2.45,0.573 (inactive),-0.297,1.92,1.06,-0.0828,0.959,-0.0038,0.309,-1.02 (inactive),1.06,0.406,0.277,0.644,0.323,0.64
[N-]=[N+]=NCc1ccccc1C[C@]1(C(=O)N2CCOCC2)N=C(c2ccc(OCCCO)cc2)O[C@H]1c1ccccc1CN=[N+]=[N-],1.56,1.66 (inactive),0.284 (inactive),16.6 (active),3.61,0.27 (inactive),0.747,0.809,0.616,0.732,1.33,1.42,1.39,-1.2 (inactive),1.39,0.935,-0.134,0.217,-0.275,1.43
